Holding throughout (assay): NCI-60 one-dose screen, 48 h (100 = growth as untreated, 0 = no growth, -100 = all killed)
The subject of one experiment is RPMI-8226 leukemia. The settings on record: 10 µM unless noted.
The next experiment has as its system OVCAR-8 ovarian. The settings on record: 10 µM unless noted.
For another experiment, the system named is OVCAR-5 ovarian. The note with it: 10 µM unless noted.
The next experiment relates to OVCAR-4 ovarian. The settings on record: 10 µM unless noted.
The next experiment deals with IGROV1 ovarian. The note with it: 10 µM unless noted.
For the next experiment, the system named is OVCAR-3 ovarian. The settings on record: 10 µM unless noted.
In the next experiment the test system is HS 578T breast. The note with it: 10 µM unless noted.
The next experiment concerns NCI/ADR-RES ovarian. The note with it: 10 µM unless noted.
The test system of the next experiment is T-47D breast. The note with it: 10 µM unless noted.
A further experiment concerns BT-549 breast. The note with it: 10 µM unless noted.
A further experiment deals with MDA-MB-435 melanoma. The settings on record: 10 µM unless noted.
In the next experiment the test system is SW-620 colon. The note with it: 10 µM unless noted.
Another experiment deals with MCF7 breast. The settings on record: 10 µM.
The test system of a further experiment is HCT-116 colon. The note with it: 10 µM unless noted.
The next experiment has as its system HCC-2998 colon. The settings on record: 10 µM unless noted.
The test system of a further experiment is KM12 colon. The settings on record: 10 µM unless noted.

In PubChem BioAssay (NCI) one finds growth data, which are given here for nine compounds.

The panel holds about 83,000 compounds, 20% with a hit somewhere; the sample as a whole holds those more often.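 For each line, cells grew in 96-well plates with the test compound present at a single concentration for 48 hours.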 Unmarked numbers belong to inactive results. Calls of active or inactive are those of the source. The calls were made as follows: active = growth percent below 10; inactive = the rest.

`O=C1/C(=C/c2ccc(O)cc2)COc2ccc(O)c(O)c21`: the growth was -6.76% (active) in the experiment on RPMI-8226 leukemia; 17.6% in the experiment on OVCAR-8 ovarian; 43.7% in the experiment on OVCAR-5 ovarian; 43.7% with OVCAR-4 ovarian; 8.79% (active) in the experiment on IGROV1 ovarian; -8.96% (active) in the experiment with OVCAR-3 ovarian. In addition, the growth is 47.4% in the experiment with HS 578T breast; 27.2% with NCI/ADR-RES ovarian; 11.8% in the experiment with T-47D breast; 57.5% with BT-549 breast; 19.5% in the experiment on MDA-MB-435 melanoma; 28.4% in the experiment with SW-620 colon. Also, the growth in the experiment with MCF7 breast was 13.8%; in the experiment on HCT-116 colon, 20.8%; with HCC-2998 colon it was 75.7%; in the experiment with KM12 colon, 19.8%.

Take `COC(=O)C1(C)CCC[C@]2(C)[C@H]3C[C@H]4C(C(C)C)=C[C@]3(CC[C@@H]12)[C@H]1[C@@H]4[C@@H](OCC#CCN2CCOCC2)CC[C@@H]1OCC#CCN1CCOCC1` (stereo not given in full): the growth is 67.7% in the experiment with RPMI-8226 leukemia; 83.2% in the experiment with OVCAR-8 ovarian; 106% with OVCAR-5 ovarian; 64.7% in the experiment with OVCAR-4 ovarian; 70.6% in the experiment on IGROV1 ovarian; 86.3% with OVCAR-3 ovarian. Also, the growth in the experiment with HS 578T breast was 86.6%; in the experiment on NCI/ADR-RES ovarian, 74.9%; with T-47D breast, 64.5%; with BT-549 breast, 97.7%; in the experiment with MDA-MB-435 melanoma, 92.5%; in the experiment with SW-620 colon, 94.7%. Moreover, the growth with MCF7 breast was 77.3%; in the experiment with HCT-116 colon, 81%; with HCC-2998 colon, 97.4%; in the experiment on KM12 colon it was 93.2%.

For `O=Cc1c(OCc2cnnn2CC(=O)Nc2ccc(Br)cc2)ccc2ccccc12`, the growth is 104% with RPMI-8226 leukemia; 96.1% in the experiment on OVCAR-8 ovarian; 95% with OVCAR-5 ovarian; 97% in the experiment on OVCAR-4 ovarian; 85.9% in the experiment with IGROV1 ovarian; 97.2% in the experiment with OVCAR-3 ovarian. Besides, the growth is 85.1% with HS 578T breast; 90.5% in the experiment on NCI/ADR-RES ovarian; 78.7% in the experiment on T-47D breast; 80.8% with BT-549 breast; 102% in the experiment with MDA-MB-435 melanoma; 91.3% in the experiment with SW-620 colon. Further, the growth is 84.1% in the experiment on MCF7 breast, 101% with HCT-116 colon, 94.3% in the experiment with HCC-2998 colon and 88.7% with KM12 colon.

For `COc1cc(NC(=O)CCSc2nc3ccccc3c(=O)n2CCc2ccccn2)cc(OC)c1OC`, the growth with RPMI-8226 leukemia was 79%; with OVCAR-8 ovarian it was 79.1%; with OVCAR-5 ovarian, 89.4%; with OVCAR-4 ovarian it was 46.6%; with IGROV1 ovarian it was 99.8%; in the experiment on OVCAR-3 ovarian, 110%. For the same compound, the growth in the experiment with HS 578T breast was 89.2%; with NCI/ADR-RES ovarian, 89.4%; in the experiment on T-47D breast it was 69.7%; with BT-549 breast, 73.4%; with MDA-MB-435 melanoma, 101%; in the experiment with SW-620 colon it was 101%. For the same compound, the growth in the experiment with MCF7 breast was 62.4%; with HCT-116 colon it was 85.5%; in the experiment with HCC-2998 colon, 97.5%; in the experiment with KM12 colon it was 99.8%.

For the compound `NCCCNc1nc2ccccc2c2c(=O)c3cc(F)ccc3sc12`, the growth with RPMI-8226 leukemia is -2.73% (active); with OVCAR-8 ovarian, 2.1% (active); in the experiment on OVCAR-5 ovarian, 26.8%; with OVCAR-4 ovarian, 33%; with IGROV1 ovarian it was 20.1%; with OVCAR-3 ovarian, -16.4% (active). The growth in the experiment on HS 578T breast is 34.6%; in the experiment on T-47D breast, -39% (active); with BT-549 breast it was 81.1%; with MDA-MB-435 melanoma, -91% (active); with SW-620 colon it was -83.5% (active); in the experiment on MCF7 breast it was -69.8% (active). Further, the values for the growth with HCT-116 colon, in the experiment with HCC-2998 colon and with KM12 colon were -78.2% (active), -68.8% (active) and -73.7% (active), respectively.

In the case of `COc1ccc2sc3c(NCCCN)nc4ccccc4c3c(=O)c2c1`, the growth with RPMI-8226 leukemia is -6.79% (active); with OVCAR-8 ovarian, 0.199% (active); in the experiment on OVCAR-5 ovarian, 82.8%; in the experiment with OVCAR-4 ovarian, 34.5%; with IGROV1 ovarian, 58.6%; in the experiment on OVCAR-3 ovarian it was -22.4% (active). The growth with HS 578T breast is 70.9%; in the experiment with NCI/ADR-RES ovarian, 68.3%; in the experiment on T-47D breast it was -32.6% (active); with BT-549 breast, 82.1%; in the experiment with MDA-MB-435 melanoma, -79% (active); in the experiment on SW-620 colon, -75% (active). Further, the growth in the experiment on MCF7 breast was -74.2% (active); with HCT-116 colon, -84.1% (active); in the experiment on HCC-2998 colon, -67.1% (active); in the experiment with KM12 colon it was -54.6% (active).

For `O=C(/C=C/c1ccccc1)c1ccc(Nc2nc(NCCO)nc(Nc3ccc(Cl)cc3)n2)cc1`, the growth was 9.69% (active) in the experiment with RPMI-8226 leukemia; 89.1% in the experiment with OVCAR-8 ovarian; 97.7% in the experiment with OVCAR-5 ovarian; 73.4% in the experiment on OVCAR-4 ovarian; 97.3% in the experiment with IGROV1 ovarian; 59.9% in the experiment on OVCAR-3 ovarian. In addition, the growth is 93.1% in the experiment with HS 578T breast; 91.7% in the experiment with NCI/ADR-RES ovarian; 62.7% in the experiment on T-47D breast; 84.4% in the experiment on BT-549 breast; 77.2% with MDA-MB-435 melanoma; 18.7% in the experiment with SW-620 colon. Further, the growth in the experiment with MCF7 breast is 9.88% (active); with HCT-116 colon, 27.5%; in the experiment with HCC-2998 colon it was 62.5%; with KM12 colon, 28.2%.

As to `COc1ccc(/C=C/C(=O)c2ccc(Nc3nc(NCCO)nc(Nc4ccc(Cl)cc4)n3)cc2)cc1`, the growth in the experiment on RPMI-8226 leukemia is 8.06% (active); in the experiment with OVCAR-8 ovarian, 71.8%; in the experiment on OVCAR-5 ovarian, 95.7%; with OVCAR-4 ovarian, 62.6%; in the experiment on OVCAR-3 ovarian, 73.1%; in the experiment on HS 578T breast it was 87.5%. In addition, the growth was 83.2% in the experiment with NCI/ADR-RES ovarian; 38% in the experiment on T-47D breast; 61.3% in the experiment on BT-549 breast; 65.4% in the experiment on MDA-MB-435 melanoma; 91.1% in the experiment on SW-620 colon; 12.9% in the experiment with MCF7 breast. Further, the growth in the experiment with HCT-116 colon was 19.8%; with HCC-2998 colon, 57.2%; with KM12 colon it was 41%.

Take `NCCOc1ncccc1/C=C1\c2ccccc2-c2ccc([N+](=O)[O-])cc21`: the growth in the experiment on RPMI-8226 leukemia was -21.5% (active); in the experiment on OVCAR-8 ovarian, -13% (active); with OVCAR-5 ovarian, -72.8% (active); in the experiment with OVCAR-4 ovarian, -69.2% (active); in the experiment on IGROV1 ovarian, -80.2% (active); with HS 578T breast it was -5.23% (active). In addition, the growth in the experiment with T-47D breast was -30.4% (active); in the experiment on BT-549 breast, -17.2% (active); in the experiment with MDA-MB-435 melanoma it was -70.5% (active); in the experiment with SW-620 colon, -50.3% (active); in the experiment with MCF7 breast, -42% (active); with HCT-116 colon, -74.6% (active). The growth is -82.2% (active) in the experiment with HCC-2998 colon and -51.5% (active) in the experiment with KM12 colon.
